Compound activity from PubChem.
Only some compounds are listed: those with a hit (about 3.5% of all), similar ones and a draw of the others.
MITF inh = MITF inhibitors, primary screen, biochemical, AlphaScreen, human; Microphthalmia-associated transcription factor (Homo sapiens), O75030; AlphaScreen MITF homodimerization, bead proximity signal; inhibition, % at 2.6 µM; hit rate 0.91% among 650,000; in the data active means inhibition above about 50%
GPR151 activ = activators of human GPR151, primary screen, cell-based, PathHunter beta-arrestin, luminescence; hit rate 1% among 650,000; PathHunter beta-arrestin GPR151 cells; activation, % at 11.2 µM; G-protein coupled receptor 151 (Homo sapiens), Q8TDV0; in the data active means activation above about 4.9%
TEAD-YAP block = TEAD-YAP interaction inhibition, primary screen, TEAD-YAP interaction inhibitor project, luminescence, HEK-TIYL cells. AID 1259422, 2018. inhibition, % at 9.12 µM. hit rate 1.4% among 640,000. TEAD-Gal4/YAP UAS-luciferase luminescence; in the data active means inhibition above about 32%
FBW7 act = FBW7 E3 ligase activators, primary screen, biochemical, AlphaScreen, human; F-box/WD repeat-containing protein 7 (Homo sapiens), Q969H0; AlphaScreen FBW7–phospho-cyclin E peptide binding, activator screen; normalized activity (activation), % at 26.1 µM; hit rate 0.13% among 650,000; in the data active means normalized activity above about 1.9%;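 further: purified mutant Fbw7 with reduced substrate affinity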
A number is an active result; – = inactive; · = not tested or not shown.

SMILES | MITF inh | GPR151 activ | TEAD-YAP block | FBW7 act
NC(CO)C(=O)NNCc1ccc(O)c(O)c1O (centres undefined) | 88.2 | – | – | –
O=c1nc(N/N=C/c2ccccc2Cl)cn[nH]1 | – | – | – | –
O=C(NCc1ccccc1)C1C2C=CC3(CN(Cc4ccccc4)C(=O)C13)O2 (centres undefined) | – | – | – | –
CC(C)(C)c1csc(NC(=O)c2ccc(S(=O)(=O)N3CCOCC3)cc2)n1 | – | – | 36 | –
O=C(CN1CCC(c2ccncc2)CC1)Nc1nccs1 | – | – | 34 | –
CCOC(=O)CN(Cc1ccccc1)c1ccnc(Nc2ccc(-n3nc(C)nc3C)cc2)n1 | – | – | 52.6 | –
C/C(=N\N=C1/NC(=O)C(CC(=O)O)S1)c1ccc2ccccc2c1O (centres undefined) | 83 | – | – | –
O=C(O)c1cc(N2C(=O)/C(=C\c3ccco3)SC2=S)ccc1O | 81 | – | – | –
CCOC(=O)COc1ccc2c(oc(=O)c3ccccc32)c1C | – | – | – | –
C[C@@H]1NC(=O)[C@@H]2C[C@H](NC(=O)c3ccc(F)cc3)CN2C1=O | – | – | – | –
O=C1OC(c2ccccc2)=N/C1=C\c1cn(-c2ccccc2)nc1-c1cccs1 | – | – | – | –
CCOC(=O)c1c(C)n(C(=O)c2ccco2)c(=O)n1C(=O)c1ccco1 | – | – | – | –
Cc1nc(N2CCOCC2)c2c(C)c(C(=O)Nc3c(F)cc(F)cc3Br)sc2n1 | – | – | – | –
COc1ccc(N=C2SC(C(=O)Nc3cccc(Cl)c3)CC(=O)N2C)cc1 (centres undefined) | – | – | – | –
Cc1ccc2nc(-c3ccc(NC(=O)Cc4ccccc4)cc3)sc2c1 | – | – | – | –
CCc1ccc(NC(=O)CSC2=C(C#N)C(c3ccc(C)o3)C3=C(CCCC3=O)N2)cc1 (centres undefined) | – | – | – | –
O=C(c1cc(Br)cs1)n1cccn1 | – | – | – | –
COCC1CCCN(c2nc(CN3CCN(c4ccc(C)cc4)CC3)nc3ccccc23)C1 (centres undefined) | – | – | – | –
CCc1ccc2[nH]c(=O)c(CN(CCO)C(=O)c3ccco3)cc2c1 | – | – | – | –
Cc1c(N=C2C(=O)N(CC(=O)O)c3ccccc32)c(=O)n(-c2ccccc2)n1C | – | – | – | 2.3
CC(C)n1cnc2c(Nc3ccc(N4CCOCC4)cc3)nc(Nc3ccccn3)nc21 | – | – | 33 | –
CCCN(CCC)Cc1c(C(=O)N/N=C/C=C/c2ccccc2)nnn1-c1nonc1N | – | – | – | –
CCCNc1nc(Nc2ccccn2)nc2c1ncn2-c1ccsc1 | – | – | 62 | –
c1ccc(Nc2nc(Nc3ccccc3)c3ncn(-c4ccsc4)c3n2)cc1 | – | – | – | –
OCCNc1nc(-c2ccccc2)nc2c1ncn2-c1ccsc1 | – | – | 42 | –
SMILES | MITF inh | GPR151 activ | TEAD-YAP block | FBW7 act
CCS(=O)(=O)c1ncc(Cl)c(C(=O)Nc2ccccc2C)n1 | – | – | – | –
O=C(Cn1nnc(-c2ccccc2NC(=O)c2ccc(F)cc2)n1)NCc1cccs1 | – | – | – | 2.5
Cc1ccc(NC(=O)c2cc(-c3ccco3)nc3ccccc23)c(C)c1 | – | – | – | –
COCCn1cnc2sc(C(=O)Nc3ccc(C)c(F)c3)c(C)c2c1=O | – | – | – | –
Cc1ccc2nc(NC(=O)CSCC(=O)OCC(=O)c3ccccc3)sc2c1 | – | – | 68.4 | –
Cc1ncc2c(NCCN(C)C)nc3ccccc3n12 | – | – | 46 | –
COc1ccccc1-n1c(SCC(=O)Nc2nccs2)nnc1-c1ccncc1 | – | – | 62 | –
O=[N+]([O-])c1nn(-c2ccc(Cl)cc2)n(O)c1=Nc1ccc(Cl)cc1 | – | – | – | –
CCCCC(=O)NC(c1cccs1)c1ccc2cccnc2c1O (centres undefined) | – | – | 88 | –
Cc1ccc(C(NC(=O)C2CCCCC2)c2ccc3cccnc3c2O)cc1 (centres undefined) | – | – | 33.9 | –
CCOC(=O)C1CCCN(c2cc(Nc3ccc4c(c3)OCCO4)c3c4c(onc24)-c2ccccc2C3=O)C1 (centres undefined) | – | – | 38 | –
CC(C)c1nnc(NC(=O)C2(c3ccccc3)CCCC2)s1 | – | – | – | –
CN1CCN(Cc2c(O)ccc3c(=O)c(Oc4ccc(C(C)(C)C)cc4)c(C(F)(F)F)oc23)CC1 | – | – | 34 | –
Cc1ccc(S(=O)(=O)N2CCCCC2CCNC(=O)C(=O)NCc2ccccc2)cc1 (centres undefined) | – | – | 46 | –
Cc1cc(OC(=O)C(C)C)cc2c1C(=O)/C(=C/c1cccnc1)O2 | – | – | 63 | –
CC(C)(C)NC(=O)COC(=O)Cc1ccc(Br)cc1 | – | – | – | –
O=C(N/N=C/c1cc2c3c(c1O)CCCN3CCC2)c1ccncc1 | 65.6 | – | 75.4 | –
